# Structures can show the parent of a compound that is named as a salt.
# Experiments:
# Details in all cases: 10 µM; exposure time 6 h
# [1] = test system: Danio rerio larvae (5 dpf); test: difference in excitability vs DMSO (percentage points); higher = more excitable than DMSO
# In short: (§1)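 Wild-type 5 dpf zebrafish larvae in 96-well plates were given 100 µL egg water containing library compound at 10 µM final for 6 h. After 3 h of exposure, plates at 28.5 ℃ were photographed every 6 s during a 3-h programme of moving lines and 100 ms, 400Hz tones. Z-LaP Tracker (a DeepLabCut model) quantified each behaviour, averaged over 48 larvae per compound. Values are the compound mean minus the DMSO-vehicle control, in percentage points.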
# [2] = test system: Danio rerio larvae (5 dpf); test: difference in startle response vs DMSO (percentage points); higher = stronger startle than DMSO
# In short: as §1
# [3] = test system: Danio rerio larvae (5 dpf); test: difference in activity during first hour vs DMSO (percentage points); higher = more activity than DMSO
# In short: as §1
# [4] = test system: Danio rerio larvae (5 dpf); test: difference in habituation to acoustic stimuli vs DMSO (percentage points); higher = more habituation than DMSO
# In short: as §1
# [5] = test system: Danio rerio larvae (5 dpf); test: difference in combined optomotor response to red, green and blue moving lines vs DMSO (percentage points); higher = stronger optomotor response than DMSO
# In short: as §1
SMILES,difference in excitability [1],difference in startle response [2],difference in activity during first hour [3],difference in habituation to acoustic stimuli [4],difference [5]
CC1=C(C(=O)O)N2C(=O)[C@@H](NC(=O)[C@H](N)c3ccccc3)[C@H]2SC1 [Cephalexin],6.31,7.97,2.55,-0.572,3.98
COc1ccc(NC(=O)c2ccc(C(=N)N(C)C)cc2)c(C(=O)Nc2ccc(Cl)cn2)c1 [Betrixaban],11.6,2.94,2.19,5.98,7.59
CNS(=O)(=O)Cc1ccc2[nH]cc(CCN(C)C)c2c1 [Sumatriptan (succinate)],7.61,3.38,-12.9,5.35,-4.54
COc1cc2c(cc1OC)C(=O)C(CC1CCN(Cc3ccccc3)CC1)C2 (stereo not given) [Donepezil],12,-0.487,-0.402,-0.748,-2.38
COc1cc2c(cc1OC)[C@@H](Cc1cc(OC)c(OC)c(OC)c1)[N+](C)(CCCOC(=O)CC/C=C/CCC(=O)OCCC[N+]1(C)CCc3cc(OC)c(OC)cc3[C@H]1Cc1cc(OC)c(OC)c(OC)c1)CC2 (stereo not given in full) [Mivacurium (chloride)],19.5,-7.63,-16.7,4.16,5.12
C[C@@H](CN1CC(=O)NC(=O)C1)N1CC(=O)NC(=O)C1 [Dexrazoxane],5.16,0.825,-0.0194,3.65,4.12
O=C1CC2(CCCC2)CC(=O)N1CCCCN1CCN(c2ncccn2)CC1 [Buspirone (hydrochloride)],24.5,1.48,-8.4,4.59,0.171
C[C@@H](O)[C@H]1C(=O)N2C(C(=O)O)=C(S[C@@H]3CN[C@H](C(=O)N(C)C)C3)[C@H](C)[C@H]12 [Meropenem (hydrate)],3.3,-1.18,0.0616,-0.499,3.61
CC(C)OC(=O)CCC/C=C\C[C@@H]1[C@@H](CC[C@@H](O)CCc2ccccc2)[C@H](O)C[C@@H]1O [Latanoprost],1.84,-0.286,20.8,3.23,7.08
COC(=O)N[C@H](C(=O)N1CCC[C@H]1c1ncc(-c2ccc(-c3ccc(-c4cnc([C@@H]5CCCN5C(=O)[C@@H](NC(=O)OC)C(C)C)[nH]4)cc3)cc2)[nH]1)C(C)C [Daclatasvir],18.7,2.15,-4.26,0.308,-0.609
CC(=O)S[C@@H]1CC2=CC(=O)CC[C@]2(C)[C@H]2CC[C@@]3(C)[C@@H](CC[C@@]34CCC(=O)O4)[C@H]12 [Spironolactone],2.95,-1.12,0.438,-0.129,-0.69
CN(C)CCOC(c1ccc(Cl)cc1)c1ccccn1 (stereo not given) [Carbinoxamine (maleate)],8.33,3.19,-11.6,5.36,-7.17
COc1ccc(CCN(C)CCCC(C#N)(c2ccc(OC)c(OC)c2)C(C)C)cc1OC (stereo not given) [Verapamil (hydrochloride)],7.52,-8.68,-17.7,-4.3,-6.45
CCC1(c2ccccc2)C(=O)NCNC1=O [Primidone],3.77,4.38,11.2,-0.65,9.02
Cc1cc(C)cc(OCC2CNC(=O)O2)c1 (stereo not given) [Metaxalone],8.24,-0.153,0.609,5.03,10.1
NCCCCCC(=O)O [6-Aminocaproic Acid],8.15,-0.142,5.22,0.269,3.43
CSc1ccc2c(c1)N(CCC1CCCCN1C)c1ccccc1S2 (stereo not given) [Thioridazine (hydrochloride)],19.8,-0.778,12.9,-8.21,-5
C[C@@H]1CCO[C@H]2Cn3cc(C(=O)NCc4ccc(F)cc4F)c(=O)c(O)c3C(=O)N12 [Dolutegravir],9.08,3.83,7.43,1.07,7.64
C[C@H]1COc2c(N3CCN(C)CC3)c(F)cc3c(=O)c(C(=O)O)cn1c23 [Levofloxacin],-4.09,1.07,16.5,2.74,4.84

SMILES,difference in excitability [1],difference in startle response [2],difference in activity during first hour [3],difference in habituation to acoustic stimuli [4],difference [5]
CCOC(=O)c1ccc(C#Cc2ccc3c(c2)C(C)(C)CCS3)nc1 [Tazarotene],13.2,-9.42,54.2,-9.47,-15.1
C[C@]12CC[C@@H]3c4ccc(O)cc4C[C@@H](CCCCCCCCC[S+]([O-])CCCC(F)(F)C(F)(F)F)[C@H]3[C@@H]1CC[C@@H]2O (stereo not given in full) [Fulvestrant],1.25,0.684,-0.447,1.81,1.43
CCCCc1nc(Cl)c(CO)n1Cc1ccc(-c2ccccc2-c2nnn[nH]2)cc1 [Losartan (potassium salt)],3.08,0.6,6.85,-4.35,-1.12
O=c1[nH]cnc2c1ncn2[C@H]1CC[C@@H](CO)O1 [Didanosine],1.69,-3.05,4.04,-1.02,4.2
CCC(=O)OCC(=O)[C@@]1(OC(=O)CC)[C@H](C)C[C@H]2[C@H]3[C@H]([C@@H](O)C[C@@]21C)[C@@]1(C)C=CC(=O)C=C1C[C@H]3Cl [Alclometasone Dipropionate],3.59,5.9,-1.03,-0.676,5.42
N=C(NCCCCCCNC(=N)NC(=N)Nc1ccc(Cl)cc1)NC(=N)Nc1ccc(Cl)cc1 [Chlorhexidine (hydrochloride)],11.8,-11,-19.9,-10.2,-17.6
CCCCNc1ccc(C(=O)OCCOCCOCCOCCOCCOCCOCCOCCOCCOC)cc1 [Benzonatate],6.12,1.4,-1.8,6.2,-0.0866
CN(C)CC[C@@H](c1ccc(Cl)cc1)c1ccccn1 [Dexchlorpheniramine (maleate)],5.44,3.98,-18.8,1.79,-3.17
C#C[C@]1(O)CC[C@H]2[C@@H]3CCC4=CC(=O)CC[C@@H]4[C@H]3CC[C@@]21CC [Levonorgestrel],2.02,-3.01,-12.7,-0.397,3.05
CN(C)CCCC1(c2ccc(F)cc2)OCc2cc(C#N)ccc21 (stereo not given) [Citalopram (hydrobromide)],8.67,-1.92,-12.8,-3.86,-4.06
CCc1c(Cl)c(O)c(Cl)c(O)c1C(=O)O[C@H]1[C@H](O)[C@H](OC)[C@H](OCC2=CC=CC[C@H](O)C(C)=C[C@H](CC)[C@@H](O[C@@H]3OC(C)(C)C(OC(=O)C(C)C)[C@H](O)[C@@H]3O)C(C)=CC(C)=CC[C@@H]([C@@H](C)O)OC2=O)O[C@@H]1C (stereo not given in full) [Fidaxomycin],1.12,8.11,12.6,4.21,4.75
COc1cc(CNC(=O)CCCC/C=C/C(C)C)ccc1O [Capsaicin],12.5,8.06,-6.37,-0.624,5.27
O=C(c1cc(Cc2n[nH]c(=O)c3ccccc23)ccc1F)N1CCN(C(=O)C2CC2)CC1 [Olaparib],-5.41,-4.44,2.13,-3.55,4.86
CCOC(=O)[C@H](CCc1ccccc1)N[C@@H](C)C(=O)N1CCC[C@H]1C(=O)O [Enalapril (maleate)],0.733,3.17,-0.995,-3.38,7.06
COc1cc2c(cc1OC)CC(=O)N(CCCN(C)C[C@H]1Cc3cc(OC)c(OC)cc31)CC2 [Ivabradine (hydrochloride)],8.58,0.00664,14.5,-0.807,9.1
CC(=O)O[C@]1(C(C)=O)CC[C@H]2[C@@H]3C=C(C)C4=CC(=O)CC[C@]4(C)[C@H]3CC[C@@]21C [Megestryl Acetate],20.8,-4.3,4.4,-8.79,-10.8
O=C(O)COCCN1CCN(C(c2ccccc2)c2ccc(Cl)cc2)CC1 (stereo not given) [Cetirizine (hydrochloride)],-1.62,2.46,4.04,-2.99,6.72
Cc1ccc(C(=O)c2ccc(CC(=O)O)n2C)cc1 [Tolmetin (sodium salt hydrate)],-2.25,2.51,13.8,1.94,7.94

# — the supplement of paper PMC10515830
